Screening data deposited in PubChem BioAssay by several laboratories.
Only some compounds are listed: those with a hit (about 4.6% of all), similar ones and a draw of the others.
ABHD5 PLIN5 PPI – ABHD5-PLIN5 interaction inhibitors, primary screen, cell lysate, split luciferase complementation, luminescence. Perilipin-5 (Homo sapiens) + 1-acylglycerol-3-phosphate O-acyltransferase ABHD5 (Homo …. Split G. princeps luciferase complementation, 4 h. inhibition, % at 4 µM. actives 0.78% (n = 360,000);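 active = inhibition above the mean inhibition across every tested compound plus 3 SD, cut at about 22% in these data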;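 note: 0% = DMSO only wells and the 100% control is not disclosed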
Target sequence (Q00G26 whole entry, looked up): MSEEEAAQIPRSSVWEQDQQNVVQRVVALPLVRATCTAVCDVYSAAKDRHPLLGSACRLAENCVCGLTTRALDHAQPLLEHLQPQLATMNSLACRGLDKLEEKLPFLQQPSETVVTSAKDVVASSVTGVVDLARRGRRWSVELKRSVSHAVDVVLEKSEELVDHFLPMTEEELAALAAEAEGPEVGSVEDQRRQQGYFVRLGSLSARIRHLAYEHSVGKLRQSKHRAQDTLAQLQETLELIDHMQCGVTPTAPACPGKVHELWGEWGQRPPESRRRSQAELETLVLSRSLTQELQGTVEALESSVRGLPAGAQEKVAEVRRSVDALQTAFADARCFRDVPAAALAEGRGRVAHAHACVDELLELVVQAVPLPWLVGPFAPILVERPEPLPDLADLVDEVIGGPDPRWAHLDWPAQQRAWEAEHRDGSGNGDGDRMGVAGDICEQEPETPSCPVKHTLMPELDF
Target sequence (Q8WTS1 whole entry, looked up): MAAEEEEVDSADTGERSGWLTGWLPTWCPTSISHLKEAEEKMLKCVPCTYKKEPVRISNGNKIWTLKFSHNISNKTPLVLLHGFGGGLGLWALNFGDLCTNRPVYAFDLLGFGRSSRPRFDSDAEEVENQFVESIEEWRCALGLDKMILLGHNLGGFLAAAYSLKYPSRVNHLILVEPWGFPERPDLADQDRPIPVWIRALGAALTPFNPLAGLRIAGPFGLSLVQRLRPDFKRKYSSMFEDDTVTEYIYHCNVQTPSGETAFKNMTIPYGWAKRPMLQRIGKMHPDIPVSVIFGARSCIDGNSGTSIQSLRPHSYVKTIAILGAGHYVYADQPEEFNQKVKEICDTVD
Peg3 prom inh – Peg3 promoter-driven luciferase inhibitors, primary screen, cell-based, HeLa, luciferase luminescence | HeLa PEG-Prom luciferase reporter, overnight | inhibition, % at 20 µM | actives 1.7% (n = 360,000);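 active = inhibition of at least 50% at 20 µM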
HIF-2a block – HIF-2a reporter inhibitors, primary screen, luminescence, 786-0 RCC cells | 786-0 RCC cells HIF-2a reporter, luciferase luminescence, overnight | inhibition, % at 18.8 µM | actives 0.72% (n = 360,000) | AID 624352, 2012;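 active = inhibition of the luminescence signal of 40% or more relative to plate controls, in a single-dose primary screen at 18.75 µM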
KKLEB cytotox – cytotoxicity in KKLEB CF airway cells, primary screen, cytotoxicity control for CF NF-kB inhibitor project, cell-based, uHTS, fluorescence assay plates; KKLEB CF airway cells viability, ATPlite luminescence, overnight; hits give low values; cells stimulated with P. aeruginosa culture filtrate; activity change (cytotoxicity), % at 5 µM; actives 0.36% (n = 360,000);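 active = corrected activity change at or below -50% at 5 µM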
CF NFkB inh – inhibitors of PAF-induced NF-kB signaling, primary screen, cell-based, GFP fluorescence, uHTS; KKLEB NF-kB-GFP reporter, GFP fluorescence overnight; inhibition, % at 5 µM; actives 0.86% (n = 360,000);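 active = at least 50% inhibition at 5 µM, scaled per plate between neutral and stimulator controls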;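 note: PAF is a Pseudomonas aeruginosa culture filtrate used as stimulus; plate controls were PAF-stimulated DMSO wells for no effect and unstimulated DMSO wells for full effect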
Mdm2-MdmX inh – inhibitors of human Mdm2-MdmX association, primary screen, cell-based, luminescence, split luciferase, SaOS-2, uHTS; AID 485346, 2010; actives 3% (n = 330,000); Protein Mdm4 (Homo sapiens) + E3 ubiquitin-protein ligase Mdm2 (Homo sapiens), …; SaOS-2 split-luciferase Mdm2/MdmX complementation; inhibition, % at 8 µM;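 active = inhibition of at least 50% at 8 µM in the primary screen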
* marks the source's active call; other numbers are inactive results; . = no result shown.

SMILES | ABHD5 PLIN5 PPI | Peg3 prom inh | HIF-2a block | KKLEB cytotox | CF NFkB inh | Mdm2-MdmX inh
O=C(/C=C/Nc1ccc(Br)cc1F)c1ccccc1 | 0.4 | 22.0 | 36.1 | -77.9* | 2.2 | -20.6
N#Cc1c(NCc2ccccc2)ccnc1Cl | 6.1 | 9.3 | 30.4 | 5.0 | 38.5 | 40.2
CCOC(=O)c1sc(NC(=O)c2c(CC)noc2C)nc1C | -2.1 | 0.3 | -18.8 | 0.8 | -21.6 | 16.3
COc1cc(NC(=S)NCCC(c2ccccc2)c2ccccc2)c(OC)cc1Cl | -3.6 | 52.6* | 16.0 | -3.5 | 6.1 | 31.0
CC(=O)c1c(C)oc2c1C(=O)c1ccccc1C2=O | -3.3 | 42.1 | 17.1 | -26.0 | 86.1* | .
CCC1CCCCN1S(=O)(=O)c1ccc(NC(=O)c2ccncc2)cc1 (stereo not drawn) | 2.8 | 8.7 | 13.4 | 6.7 | -8.2 | 14.1
CC(=O)c1sc(NC(=O)c2ccccc2F)nc1-c1ccccc1 | -0.3 | -395.1 | -340.1 | 0.5 | -2.3 | -110.8
C=CCN(C(=O)CNC(=O)c1ccco1)C(C(=O)NC1CCCCC1)c1cccnc1 (stereo not drawn) | -5.2 | -9.3 | 17.2 | -3.0 | 1.8 | -11.8
O=C(COC(=O)c1cc[n+]([O-])cc1)Nc1cc([N+](=O)[O-])ccc1Cl | 2.7 | 5.8 | -0.3 | 16.6 | -37.9 | 23.4
CC[N+](CC)(CC)CCOc1ccc(/C=C/c2ccccc2)cc1 | 5.2 | 10.4 | 4.1 | -12.0 | 52.8* | 22.4
Cc1cccc(NC(=O)CN2CCN(CC(=O)Nc3cccc(C)c3)CC2)c1 | 5.4 | 14.0 | -0.1 | -54.6* | 46.5 | -16.0
COc1ccc(C2(CNC(=O)/C=C/c3ccco3)CCCC2)cc1OC | 35.4* | -7.1 | 15.1 | -8.0 | 11.6 | 9.4
NC(=O)Cn1c(S(=O)(=O)Cc2ccccc2)nc2ccccc21 | -1.2 | 30.0 | 11.8 | -11.2 | 0.1 | -14.4
Cc1c(C(=O)N/N=C/c2cccs2)nnn1-c1nonc1N | -8.9 | -75.4 | -67.4 | 5.6 | -5.2 | -12.2
Cc1ccc2nc3n(c(=O)c2c1)-c1ncccc1C(=O)NC3Cc1ccc(O)cc1 (stereo not drawn) | 2.3 | -2.0 | 0.2 | 13.5 | -24.1 | .
CC1=C/C(=N\OS(=O)(=O)c2ccccc2)C(C(C)C)=CC1=O | 20.8 | 95.7* | 29.5 | 9.8 | 4.4 | .
CC(=O)Nc1c(C)nn(-c2ccc([N+](=O)[O-])cc2)c1C | -9.7 | -2.6 | 4.6 | 12.3 | -9.7 | 13.1
CC(NC(=O)COC(=O)c1cc(NS(=O)(=O)c2ccc(Cl)c([N+](=O)[O-])c2)ccc1O)C1CC2CCC1C2 (stereo not drawn) | -0.2 | 95.7* | 83.9* | 3.9 | -15.6 | 14.2
Cc1cc(NC(=O)c2ccc(S(=O)(=O)N3CCCC3)cc2)nc2c1c(=O)oc1ccccc12 | 1.3 | 46.7 | -23.8 | -53.5* | 47.1 | .
CC1(C)OC(C(O)(c2ccccc2)c2ccccc2)[C@@H](C(O)(c2ccccc2)c2ccccc2)O1 (stereo partly drawn) | 5.5 | 64.4* | -11.6 | 5.6 | 32.0 | .
COc1ccc(N2C(=NC(=O)C3CCCO3)SC3CS(=O)(=O)CC32)cc1 (stereo not drawn) | 0.6 | 3.7 | 5.0 | 5.5 | 9.9 | 12.9
O=C(CCCn1cnc([N+](=O)[O-])n1)Nc1ccc(Cl)c(Cl)c1 | 27.8* | 23.2 | -30.4 | -8.7 | 14.6 | 18.0
O=C(c1c[nH]c(C(=O)C(Cl)(Cl)Cl)c1)c1ccc(F)cc1Cl | 1.5 | 53.6* | -1.9 | 8.5 | 15.6 | 13.5
CCC(=O)OCCNc1cc(SCCC(=O)OC)c2nonc2c1[N+](=O)[O-] | -13.8 | 29.8 | 17.3 | 2.4 | 12.6 | 16.7
CCOC(CNCc1cc(C)c2[nH]c3ccccc3c2c1C)OCC | 2.0 | 74.0* | 21.8 | -18.8 | 19.7 | .
SMILES | ABHD5 PLIN5 PPI | Peg3 prom inh | HIF-2a block | KKLEB cytotox | CF NFkB inh | Mdm2-MdmX inh
Cc1ccc(C(=O)OCC(=O)Nc2cc(Cl)ccc2C#N)o1 | -0.2 | -3.7 | 9.8 | 0.6 | 23.3 | .
CCOC(=O)Nc1ccc(N2CCOCC2)c(S(=O)(=O)Nc2ccc(Cl)cc2)c1 | 0.8 | 16.5 | -0.8 | 8.3 | -9.7 | 22.9
CCC(=O)N1CCN=C1SCc1cccc(C(F)(F)F)c1 | -1.2 | -22.8 | -9.1 | -1.7 | 6.5 | 0.3
COC(=O)C1=C(C(=O)OC)[C@@H]2N(C)c3ccc(OC)cc3[C@@]23C[C@@H](C(=O)OC)N(C(=O)c2cccs2)C3=N1 | -6.7 | 19.4 | 5.5 | 0.1 | 54.4* | 24.7
CCN(CC)c1ccc(C2NC(=O)c3ccccc3N2)cc1 (stereo not drawn) | -2.3 | 35.9 | 4.2 | -80.1* | -11.1 | .
Cc1c(C(=O)NCc2ccccc2C(F)(F)F)sc(=O)n1Cc1ccc(Cl)c(Cl)c1 | -9.9 | 31.1 | -2.4 | 0.7 | 11.0 | .
O=C(Nc1ccc([N+](=O)[O-])cc1)Nc1ccc(N2CCOCC2)c2nonc12 | -4.0 | 62.2* | -32.4 | -19.7 | 10.5 | 49.7
O=C(NN=Cc1cccc2ccccc12)C(=O)NN=Cc1cccc2ccccc12 | 1.5 | 51.1* | 2.3 | 6.2 | -24.3 | .
CCc1nnc(NC(=O)Nc2ccc(Cl)cc2)s1 | -2.4 | -88.5 | -87.3 | -9.4 | 12.6 | -55.7
COc1ccc(NC(=O)COC(=O)CN2C(=O)C3CCCCC3C2=O)cc1 (stereo not drawn) | -1.1 | 13.8 | 3.8 | -8.4 | 11.2 | .
C[C@H](O)[C@@H]1CN2CCc3c([nH]c4ccc(-c5ccc6c(c5)OCO6)cc34)[C@@H]2C[C@@H]1N(C)C(=O)Nc1cc(Cl)cc(Cl)c1 | -11.6 | 66.6* | 8.9 | -5.2 | 34.8 | .
Cc1ccc2nc(-c3ccc(SCC(=O)Nc4nnc(C)s4)nc3)[nH]c2c1 | 1.9 | 98.6* | -34.8 | 4.8 | -16.3 | -153.8
Cc1cccc[n+]1CCCCCCCCCC[n+]1ccccc1C | 3.1 | -4.3 | 7.5 | 0.0 | 6.4 | 1.2
O=C(CSc1nncc2ccccc12)Nc1ccc(C(=O)O)cc1 | -10.8 | -0.1 | -3.9 | 11.9 | 0.8 | 23.7
CCC(C)(C)c1ccc(OCCCC[n+]2cccc(C)c2)c(C(C)(C)CC)c1 | 22.7* | 100.8* | 31.9 | -48.3 | 60.1* | .
CCOC(=O)[C@]12CCCC=C1N(CCC1=CCCCC1)C(=O)[C@H](CC(=O)NCc1cccs1)C2 | 3.2 | . | -2.6 | . | . | .
COc1ccc(CCn2c(C)cc(C(=O)CSc3nnnn3-c3ccccc3)c2C)cc1 | -2.2 | 26.0 | 4.3 | -8.1 | 24.9 | 28.1
Fc1cccc(F)c1/C=N/Nc1ccccn1 | -2.2 | -227.8 | -196.7 | -0.3 | -35.1 | -8.2
CC(C)(C)OC(=O)NCCCC[C@H](NC(=O)c1[nH]cnc1C(=O)Nc1ccccc1)C(=O)OC(C)(C)C | -1.4 | 52.5* | 21.5 | -30.5 | 15.4 | 38.2
